In the supplement of paper PMC10498489:
Hit rate of the full screen: of about 2,300 compounds, about 330 (14%) showed activity.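 The calls were made as follows: active = median modified Z-score above 1.96; inactive = 1.96 or below.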 The list is a sample of the results.

Test system: HepG2 Srxn1-GFP reporter cells (+30 nM CDDO-Me)
Test: Srxn1-GFP intensity median modified Z-score relative to plate median; higher = stronger NRF2 / oxidative stress reporter activation, active = hit call of the paper
Details: 10 µM; exposure time: 24h
In short: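 Each value is the replicate median of a per-plate modified Z-score for GFP intensity in HepG2 Srxn1-GFP BAC reporter cells. The cells (20,000 per well, 96-well plates, three replicate plates) received compound at 10 μM together with an NRF2 activator at 30 nM for 24 h, in ≤0.1% DMSO. Cytoplasmic GFP was quantified per cell from confocal images of formaldehyde-fixed, Hoechst-stained cells, leaving out images with fewer than 100 cells, and scaling used 1.4826 × median absolute deviation.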

SMILES	Srxn1-GFP intensity median modified Z-score
O=C(NC(=O)c1c(F)cccc1F)Nc1cc(Cl)c(OC(F)(F)C(F)C(F)(F)F)cc1Cl (configuration not stated) [euspeclibcmpd1213]	13.1 (active)
CCC1(CC)C(=O)NC(=S)NC1=O	1.23 (inactive)
CC1=CC(=O)c2c(O)cccc2C1=O [euspeclibcmpd1444]	67.7 (active)
O=C1C=CC(=O)c2c(O)cccc21 [euspeclibcmpd1492]	0.761 (inactive)
CC1(C)C2CC(=O)[C@]3(C)C(CC[C@@]4(C)[C@H](c5ccoc5)OC(=O)C5O[C@]543)[C@@]2(C)C(=O)C[C@H]1O (some centres not stated) [euspeclibcmpd1592]	-0.255 (inactive)
N#Cc1[nH]n(-c2c(Cl)cc(C(F)(F)F)cc2Cl)c(=N)c1[S+]([O-])C(F)(F)F (configuration not stated) [euspeclibcmpd821]	-0.323 (inactive)
O=C1CC[C@@]2(O)[C@H]3Cc4ccc(O)c5c4C2(CCN3CC2CC2)C1O5 (some centres not stated) [euspeclibcmpd560]	-0.0532 (inactive)
Cc1c[nH]cn1 [euspeclibcmpd2111]	-0.158 (inactive)
CC1=CCC[C@@H]2C1(C)CCC(C)[C@@]2(C)CC/C(C)=C/Cn1c[n+](C)c2c(=N)nc[nH]c21 (some centres not stated) [euspeclibcmpd1491]	13.7 (active)
COc1ccc2c(c1O)[C@@]13CCN(C)[C@@H](C2)C1=CC(OC)C(=O)C3 (some centres not stated) [euspeclibcmpd1375]	-0.172 (inactive)
CC(C)c1ccc2c(c1O)CCC1c3coc(O)c3CC[C@]21C (some centres not stated) [euspeclibcmpd2379]	-0.468 (inactive)
Nc1ccc([As](=O)(O)O)cc1 [euspeclibcmpd2461]	11.1 (active)
O=C1CC2OCC=C3CN4CC[C@]56c7ccccc7N1C5[C@H]2[C@H]3CC46 (some centres not stated) [euspeclibcmpd327]	-0.00366 (inactive)
COP(=S)(OC)Oc1ccc(SC)c(C)c1 [euspeclibcmpd1025]	-0.288 (inactive)
O=C(CCCN1CCC2(CC1)C(=O)NCN2c1ccccc1)c1ccc(F)cc1 [euspeclibcmpd405]	10.2 (active)
C#C[C@]1(O)CCC2C3CC=C4CC(=O)CCC4C3CC[C@@]21C (some centres not stated) [euspeclibcmpd2269]	1.21 (inactive)
C#C[C@]1(O)CCC2C3CC=C4CC(=O)CCC4C3CC[C@@]21C (some centres not stated) [euspeclibcmpd2279]	0.0789 (inactive)
CCCCOC(=O)c1ccccc1C(=O)OCCCC [euspeclibcmpd1242]	-0.441 (inactive)
CCCCCCCCC(=O)NCc1ccc(O)c(OC)c1 [euspeclibcmpd1268]	-0.241 (inactive)

SMILES	Srxn1-GFP intensity median modified Z-score
CC(=O)O[C@H]1C[C@H](O[C@H]2[C@@H](O)C[C@H](O[C@H]3[C@@H](O)C[C@H](O[C@H]4CC[C@@]5(C)C(CCC6C5C[C@@H](O)[C@]5(C)C(c7coc(O)c7)CC[C@]65O)C4)O[C@@H]3C)O[C@@H]2C)O[C@H](C)[C@H]1O[C@@H]1O[C@H](CO)[C@@H](O)[C@H](O)[C@H]1O (some centres not stated) [euspeclibcmpd420]	-0.493 (inactive)
CC1CCC2(OC1)OC1C(O)C3C4CCC5CC(OC6OC(CO)C(OC7OC(CO)C(O)C(OC8OCC(O)C(O)C8O)C7OC7OC(CO)C(O)C(OC8OC(CO)C(O)C(O)C8O)C7O)C(O)C6O)C(O)CC5(C)C4CCC3(C)C1C2C (configuration not stated) [euspeclibcmpd1933]	22.3 (active)
C[C@@H]1CC[C@@]2(NC1)O[C@H]1C[C@H]3C4CC=C5C[C@@H](O)CC[C@]5(C)C4CC[C@]3(C)C1[C@@H]2C (some centres not stated) [euspeclibcmpd1732]	0.173 (inactive)
C[C@H]1CC[C@]2(NC1)OC1CC3C4CCC5C[C@@H](O[C@@H]6O[C@H](CO)[C@H](O[C@H]7O[C@H](CO)[C@@H](O)[C@H](O[C@@H]8OC[C@@H](O)[C@H](O)[C@H]8O)[C@H]7O[C@@H]7O[C@H](CO)[C@@H](O)[C@H](O)[C@H]7O)[C@H](O)[C@H]6O)CC[C@]5(C)C4CC[C@]3(C)C1[C@@H]2C (some centres not stated) [euspeclibcmpd480]	71.3 (active)
CCNC1(c2cccs2)CCCCC1=O (configuration not stated) [euspeclibcmpd629]	-0.153 (inactive)
O=C1NC(=O)C(=O)C(=O)N1 [euspeclibcmpd1767]	0.258 (inactive)
NC(=O)C[S@@+]([O-])C(c1ccccc1)c1ccccc1 [euspeclibcmpd2097]	0.795 (inactive)
O=c1[nH]c(=O)n(Cl)c(=O)n1Cl [euspeclibcmpd2375]	0.319 (inactive)
c1cncc(C2CCCCN2)c1 (configuration not stated) [euspeclibcmpd1406]	0.116 (inactive)
COc1ccc2c(c1)[C@]13CCCC[C@@H]1[C@H](C2)N(C)CC3 [euspeclibcmpd87]	0.145 (inactive)
CC1(C)C(=O)C2O[C@@H]2[C@@]2(C)C1C[C@@H](O)[C@]1(C)C2CC[C@@]2(C)[C@H](c3ccoc3)OC(=O)C3OC321 (some centres not stated) [euspeclibcmpd1634]	0.977 (inactive)
CC(=O)O[C@@H]1CC2C(C)(C)C(=O)C=C[C@]2(C)C2CC[C@]3(C)C(=CC(=O)O[C@H]3c3ccoc3)[C@@]21C (some centres not stated) [euspeclibcmpd1551]	38.8 (active)
CC(=O)OC1CC(OC(C)=O)C2(C)C(CC(OC(C)=O)C3(C)C2CCC2(C)C(c4ccoc4)C(=O)C4OC423)C1(C)C (configuration not stated) [euspeclibcmpd1943]	1.55 (inactive)
COC(=O)C1CC(OC(C)=O)C(=O)C2C1(C)CCC1C(=O)OC(c3ccoc3)CC12C (configuration not stated) [euspeclibcmpd1949]	-0.455 (inactive)
CC1(C)C2CC(=O)[C@]3(C)C(CC[C@@]4(C)[C@H](c5ccoc5)OC(=O)C5OC543)[C@@]2(C)[C@@H](O)C[C@H]1O (some centres not stated) [euspeclibcmpd1573]	-0.392 (inactive)
CC1(C)C(=O)C=C[C@@]2(C)C1C[C@@H](O)[C@]1(C)C2CC[C@@]2(C)[C@H](c3ccoc3)OC(=O)C3O[C@]321 (some centres not stated) [euspeclibcmpd1629]	32.4 (active)
CC(CC(C(N)=O)(c1ccccc1)c1ccccc1)N(C)C (configuration not stated) [euspeclibcmpd819]	-0.42 (inactive)
C[N+]12CC[C@@]34c5ccccc5N5C(=O)CC6OCC=C(C1)[C@H](CC32)[C@@H]6C54 (some centres not stated) [euspeclibcmpd1705]	-0.091 (inactive)
